Pf growth 96h: P. falciparum growth inhibition at 96 hours. Potency, µM (doses to about 28.7 µM), inactives show top-dose activity change, negative = inhibition, most hits filed as inhibitors. P. falciparum luciferase reporter growth, 96 h. 320,000 tested, 6.9% active
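Infected RBCs, 2% Hct / 0.05% parasitemia final; luciferase-reporter P. falciparum; cpd 96 h, 37 C, 5% CO2; luciferase detection reagent; luminescence.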
Pf growth 48h: P. falciparum growth inhibition at 48 hours (one generation); P. falciparum luciferase growth in erythrocytes, 48 h; Potency, µM (titrated, usually from 28.7 µM), for the others: top-dose activity change, negative = inhibition, hits mostly inhibitors; 310,000 tested, 5.9% active
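Here the parasites carry a stable luciferase gene and grow inside erythrocytes in Albumax-based RPMI medium with compound for one erythrocytic cycle. Activity is scored as loss of luminescent signal.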
Vaccinia Venus: inhibitors of vaccinia virus (Venus reporter); Vaccinia virus Venus reporter expression, fluorescence; Potency, µM (top dose mostly 36.5 µM), for the others: at the top dose activity change, negative = inhibition, usual class: inhibitors; 330,000 tested, 0.46% active; AID 720580; calls by dose curve; tested in A549 cells; further: nearly all actives have a fitted effect of over 30% in size
AMA1 RON2 block: AMA1-RON2 (P. falciparum) interaction inhibition. AlphaScreen AMA1-biotinylated RON2 peptide binding. Potency, µM (top dose mostly 58.2 µM), inactives show at the top dose activity change, negative = inhibition, usual class: inhibitors. 360,000 tested, 0.2% active;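 further: 0% = vehicle wells and -100% = peptide control; nearly all actives have a fitted effect of over 45% in size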
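AMA1 (3D7) with his tag at 25 nM final met compounds first, then biotinylated RON2 peptide at 25 nM; detection used donor plus acceptor beads, 10 µg/mL apiece, read by AlphaScreen after 30 min at room temperature.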
Vaccinia mCherry: vaccinia inhibition (mCherry reporter). AID 720579. Potency, µM (doses to about 36.5 µM), without a hit: at the top dose activity change, negative = inhibition, most hits filed as inhibitors. Vaccinia virus mCherry reporter infection, fluorescence. 310,000 tested, 0.63% active; calls by dose curve; tested in A549 cells; further: nearly all actives have a fitted effect of over 35% in size
Starred values were filed as active, the others as inactive; i = inactive; ? = inconclusive; nt = no result given; [ ] = remark or other dose. Sampled rows, rich in hits. Any-hit rate of the full collection: about 8.7%. Unless noted, the call rests on the fitted dose curve; in most records, active means well fitted curve in the direction sought with a large enough effect; inconclusive means small, poorly fitted or top-dose-only effect, or another doubt; inactive means no such curve, though single readings can be large; an effect the other way counts as inactive or inconclusive. Unless noted, on the % scale 0 is the no-effect control and ±100 the full control effect; potency means the concentration at half of the fitted maximal effect.

SMILES | Pf growth 96h | Pf growth 48h | Vaccinia Venus | AMA1 RON2 block | Vaccinia mCherry
Cc1cccc(C)c1Nc1nnc(SCC(=O)NCc2ccco2)s1 | 0.83µM* | ? | -4% | 0% | -8%
COc1ccc(NC(=O)c2cc(=O)[nH]c3ccccc23)cc1 | -1% | 2%[0.00184 µM] | nt | -2% | nt
Cc1ccc(Cn2c(C)c3cnn(CC(=O)N4CCN(c5cc(C)ccc5C)CC4)c(=O)c3c2C)cc1 | nt | nt | -29% | nt | -22%
COc1ccc(C(=O)c2c(N)sc3c2CCN(C(=O)OC(C)(C)C)C3)cc1 | ? | 13µM* | -19% | 57% | ?
COc1ccccc1CC(=O)Nc1ccc(NC(=O)c2cccs2)cc1 | ? | -3% | -19% | 0% | -16%
C[C@@]12C(C[C@H](O)[C@@]34C[C@@H](CCC13)[C@@H](CO)C4=O)[C@](C)(C(=O)O)CC[C@@H]2O (stereo not given in full) | nt | nt | 1% | -5% | 43%
Cc1cccc(N2CCN(S(=O)(=O)c3c(C)[nH]c(C)c3C(=O)N3CCCCC3)CC2)c1C | ? | 9.3µM* | -20% | 0% | -25%
CCOc1ccc(OCc2ccc(C(=O)NC(C)C)o2)cc1 | 12µM* | ? | nt | 0% | nt
Cc1cc(-c2ccccc2)nc(N/N=C/c2ccc(O)cc2)n1 | ? | ? | -24% | 79% | 8.9µM*
Cc1ccc(-n2nnnc2SCC(=O)N2CCc3ccccc3C2)c(C)c1 | 13µM* | ? | -12% | -7% | -16%
O=C(Nc1ccc2c(c1)CCC2)Nc1ccc2c(c1)OCO2 | -7% | 328% | 0% | -5% | i
COc1cccc(CNc2ncnc3ccc(-c4c(C)noc4C)cc23)c1 | 5.9µM* | 4.1µM* | nt | nt | nt
Cn1c(=O)c2nc(-c3ccccc3)c(-c3ccccc3)nc2n(C)c1=O | nt | nt | -23% | 9% | i
COc1ccc(CN(C)C(=O)c2ccc(NC(=O)CC3SC(N4CCCCC4)=NC3=O)cc2)c(OC)c1 (stereo not given) | nt | nt | nt | 17% | nt
CCOC(=O)C1=C(C)NC(C)=C(C(=O)OCC)C1c1cn(-c2ccccc2)nc1-c1ccco1 | nt | 4.7µM* | -13% | -4% | -14%
O=C(NCCc1ccccn1)c1ccc(OC2CCN(Cc3ccccn3)CC2)cc1 | 7% | -13% | nt | 84% | nt
COc1ccccc1CNC(=O)c1ccc(-c2ccccc2Cl)o1 | 10µM* | -25% | ? | 0% | ?
N#C/C(=C\c1c[nH]c2ccccc12)C(N)=O | 20% | 28% | -15% | -1% | -8%
COC(=O)c1ccc(NC(=O)c2cccc(NC(=O)c3ccccc3)c2)cc1 | 8.3µM* | -16% | nt | -19% | nt
COc1ccc(-c2csc(N)n2)cc1 | 85% | 141% | ? | 2% | 14µM*
COc1ccc(/C=C/C(=O)c2ccccc2)c(OC)c1 | 4% | 161% | -2% | -6% | -2%
CCCCn1c(=O)[nH]c(=O)c2c1nc(-c1ccc3ccccc3c1)n2CC | ? | -28% | -23% | 15% | i
Cc1nc(-c2ccc(F)cc2)c(CC(=O)N2CCN(S(=O)(=O)c3cccc([N+](=O)[O-])c3)CC2)s1 | 12µM* | 9.3µM* | -16% | -22% | -25%
Cc1ccccc1N(CC(=O)NC1CCCC1)C(=O)c1oc(C(C)(C)C)cc1C | ? | 12µM* | 5% | -14% | i
CCC(C)n1c(SCc2ccccc2)nc2ccsc2c1=O (stereo not given) | 4.1µM* | ? | -19% | 5% | -10%
SMILES | Pf growth 96h | Pf growth 48h | Vaccinia Venus | AMA1 RON2 block | Vaccinia mCherry
CN1CCN(C(c2ccccc2)c2sc3nc(-c4ccco4)nn3c2O)CC1 (stereo not given) | nt | nt | -12% | nt | -13%
CCOc1ccccc1CNC(=O)CCCn1c(=O)c2cccn2c2ccc(F)cc21 | nt | nt | -10% | nt | -16%
CCC(C)(C)n1nnnc1C(c1cc2cc(C)ccc2[nH]c1=O)N1CCCC1 (stereo not given) | 15µM* | 0% | -3% | 8% | i
Cc1ccccc1C(=O)Nc1ccnn1C1CCN(CC2CC=CCC2)CC1 (stereo not given) | 15µM* | 10% | -14% | 25% | i
COc1ccc(C)cc1NC(=O)N1CCCn2nc(C)cc21 | nt | nt | -15% | nt | -14%
Cc1ccc(N(C(C)C(=O)N2CCOCC2)S(C)(=O)=O)cc1C (stereo not given) | 9.3µM* | ? | -10% | 11% | -10%
CC(=O)Nc1ccc(/C=C/c2sc3ccccc3[n+]2CCCCI)cc1 | nt | nt | 61% | nt | 36%
COC(=O)c1cc2sc(Cl)cc2n1CC(=O)N1CCCc2ccccc21 | 21% | 10µM* | -1% | -2% | -9%
CCOC(=O)N1CCc2c(sc(NC(C)=O)c2C(N)=O)C1 | nt | nt | -10% | 4% | i
c1ccc(Cn2nnnc2CN2CCN(c3ncccn3)CC2)cc1 | 4.7µM* | -9% | -6% | 19% | -10%
COc1ccc(C(=O)NCC(=O)NCc2ccncc2)cc1 | nt | nt | -11% | 18% | -16%
CCc1cccc(NC(=O)c2ccc3c(c2)c(C)c(C)n3Cc2ccc(F)cc2)c1 | nt | nt | -9% | nt | -11%
Cc1ccc2c(c1)C1CN(C)CCC1N2C(=O)c1ccco1 (stereo not given) | nt | 32% | -3% | 0% | -25%
CCOc1ccc2c(c1)c(=O)c(S(=O)(=O)c1ccccc1)cn2CC(=O)Nc1ccccc1OC | nt | nt | -6% | nt | -3%
Cn1cc(C(c2ccccc2OCC(=O)O)c2cn(C)c3ccccc23)c2ccccc21 | 5.2µM* | 32% | 348% | -26% | 190%
CC(C)Cc1nn2c(=O)cc(COC(=O)c3cccc(NS(C)(=O)=O)c3)nc2s1 | nt | nt | -9% | nt | -1%
CCOc1ccc(CC2c3cc(OCC)c(OCC)cc3CCN2C(=O)c2cc(OC)c(OC)c(OC)c2)cc1OCC (stereo not given) | 1.3µM* | 1.5µM* | nt | -3% | nt
CCOC(=O)N1CCc2c(sc(NC(=O)C3COc4ccccc4O3)c2C(N)=O)C1 (stereo not given) | 9.3µM* | ? | nt | 5% | nt
Cn1cc(CN2CCC(Oc3ccc(C(=O)N4CCCC4)cc3)CC2)cn1 | -24% | 4% | nt | 8% | nt
CCC(C)NS(=O)(=O)c1ccc(OCC(=O)NCc2ccc(OC)cc2)cc1 (stereo not given) | 69%[5.75 µM] | ? | 4% | -11% | i
COc1ccc(-c2cnc(N)nc2-c2ccc(OCc3ccccc3)cc2O)cc1 | 15µM* | ? | ? | -6% | ?
COc1ccc(OC)c2sc(N3CCN(C(=O)c4ccco4)CC3)nc12 | nt | nt | -14% | nt | -8%
CCn1c(=N)n(CC(=O)c2ccco2)c2ccccc21 | nt | 2% | nt | 4% | nt
COc1cc(CNCCc2ccccc2F)ccc1OCC(=O)N1CCCCC1 | 13µM* | -27% | 6% | 2% | -23%
N#C/C(=C\C1=C(N2CCOCC2)C(=C/c2cccc([N+](=O)[O-])c2)/CC1)C(=O)Nc1ccccc1F | 9.3µM* | ? | 36% | -15% | -9%
O=[N+]([O-])c1ccc(O)c(/C=N/n2c(CO)nc3ccccc32)c1 | 13µM* | ? | -5% | 9% | -17%
COc1ccc(CNC(=O)Nc2ccc3c(c2)N(C)C(=O)c2ccccc2S3)cc1 | nt | nt | -22% | nt | -16%
COc1cccc(NC(=S)N(CCc2nc3cc(C)c(C)cc3[nH]2)Cc2cccnc2)c1 | 12µM* | ? | -7% | 4% | -13%
COc1ccc(C(=O)/C=C2\NCCc3cc(OC)c(OC)cc32)cc1OC | 13µM* | 10µM* | nt | 12% | nt

Source: PubChem
